Compound activity from PubChem.
ALR inh = inhibitors of human ALR sulfhydryl oxidase, primary screen, biochemical, H2O2 detection, HRP-luminol luminescence, single point | FAD-linked sulfhydryl oxidase ALR (Homo sapiens), P55789 | purified ALR, DTT oxidation | inhibition, % (test concentration not listed) | 3.8% of 290,000 active | AID 485317, 2010;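 active = mean replicate inhibition above about 79%, with every replicate also reaching it, limit read from the data; inconclusive = only one of the two criteria met; inactive = mean below limit and not every replicate reaching it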
Target sequence (P55789 whole entry, looked up): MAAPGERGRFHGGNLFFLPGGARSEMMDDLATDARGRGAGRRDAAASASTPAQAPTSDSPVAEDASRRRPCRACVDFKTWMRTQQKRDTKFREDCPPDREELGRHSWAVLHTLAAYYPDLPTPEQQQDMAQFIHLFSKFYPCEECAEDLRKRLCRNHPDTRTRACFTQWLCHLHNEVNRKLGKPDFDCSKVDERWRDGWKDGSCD
M18AAP inhibitor = PfM18AAP inhibitors, malaria aminopeptidase, primary screen, biochemical, QFRET, recombinant enzyme; M18 aspartyl aminopeptidase (Plasmodium falciparum 3D7); H-Glu-NHMec fluorogenic cleavage; inhibition, % at 7.35 µM; 1.2% of 290,000 active; AID 1822, 2009;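 active = inhibition above the campaign mean inhibition over all tested compounds plus 3 SD, cut at about 28% in these data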;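 also: 0% = plate median of test compound wells and 100% = 2 mM ZnCl2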
SUMO Mot1 rescue = yeast Mot1-301 growth rescue at high temperature, primary screen, SUMOylation pathway inhibitor project, S. cerevisiae, ATP luminescence, 38.5C. S. cerevisiae Mot1-301 growth rescue; percent above DMSO median, 100 means doubled. growth rescue, % at 18.8 µM. 1% of 320,000 active;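 active = every valid replicate shows activation above 250% relative to neutral control wells; inactive = the rest, any valid replicate at or below 250%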;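 also: OY570 slx delta 5 strain wells were the positive control but not used for scaling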
HIF activator = HIF pathway transcriptional activators, primary screen, cell-based, U2OS HRE-luciferase, luminescence | U2OS HRE-luciferase reporter; normalized: DMSO 0%, desferrioxamine 100% | activation, % at 7.5 µM (by protocol) | 0.32% of 300,000 active | AID 1910, 2009;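 active = mean activation of at least 10% of the iron chelator positive control signal, with at least half of replicates also reaching 10%; inconclusive = mean and replicate majority disagree about reaching 10%; inactive = mean and most replicates under 10%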
Active calls of the source: *; ? = inconclusive; nt = no result given. A selection: hits, their analogues and other compounds. The true share with any hit is near 5.3%.

SMILES	ALR inh	M18AAP inhibitor	SUMO Mot1 rescue	HIF activator
CC1=C/C(=N\OS(=O)(=O)c2ccccc2)C(C)=CC1=O	99*	5	-5	nt
Cc1sc2nc(CSCC(=O)Nc3ccc(OC(F)F)cc3)[nH]c(=O)c2c1C	97*	0	1	0
CCCCNC(=S)NNC(=O)c1c(C)nc2ccccn12	34	38*	8	0
C=C(CO)C1Cc2cc(C(C)=O)ccc2O1 (centres undefined)	7	nt	-10	0
Cc1oc(-c2ccccc2F)nc1CS(=O)(=O)CC(=O)N1CCCCCC1	10	-5	-12	4
Cc1cc(O)ccc1Nc1nc(-c2cccnc2)cs1	72	19	-11	4
CC(C)(C)c1ccc(C(=O)NC(=S)Nn2cnnc2)cc1	-2	55*	-1	0
COc1ccccc1-c1n[nH]c(=S)n1Cc1ccccc1	86*	17	18	0
Brc1ccc(-n2cccc2/C=N/n2cnnc2)cc1	-1	31*	-16	0
COc1ccc(S(N)(=O)=O)cc1-c1nnc2c3ccccc3c(C)nn12	-14	4	304*	-1
O=C(NNc1cc(Cl)ccc1Cl)c1c(F)cccc1Cl	28	19	26	0
Cc1ccc(C)c(S(=O)(=O)N/N=C/c2ccc(N(C)C)cc2)c1	99*	6	5	0
NCCCC[C@@H](C(=O)NCCCCCCCCCCC(=O)N1CCNCC1)n1cc(CCCC(=O)O)nn1	nt	nt	-21	-1
CC(C)NC(=O)N(C)C[C@H]1Oc2c(NC(=O)C3CC3)cccc2C(=O)N([C@H](C)CO)C[C@@H]1C	4	nt	0	nt
CN(CCCNC(=O)C1CCCN(S(=O)(=O)c2cnc[nH]2)C1)c1ccccc1 (centres undefined)	100*	6	403	nt
Cc1cccc2sc(NC(=O)c3ccc(Cl)s3)nc12	97*	0	7	nt
CCOC(=O)N1CCC(N2Cc3cccc(C(=O)Nc4ccccc4OC)c3C2=O)CC1	-4	-9	8	-1
O=C(NCC(c1ccco1)N1CCCCC1)C(c1ccccc1)c1ccccc1 (centres undefined)	94*	-5	14	0
Cc1nn(CCc2n[nH]c(=S)n2C2CCCCC2)c(C)c1Br	2	1	-3	0
O=C(Nc1nncs1)c1cc(S(=O)(=O)N2CCOCC2)ccc1Cl	nt	8	-3	0
Cc1nc(SCC(=O)Nc2ccc(CN3CCCC3)cc2)c2c(C)c(C)sc2n1	99*	nt	4	nt
C/C(=N\Nc1cccc2cccnc12)c1ccccn1	90*	5	382	-3
COc1cccc(C2=NN(S(C)(=O)=O)C(c3cccs3)C2)c1 (centres undefined)	nt	-8	nt	3
CN(C)CCP(=O)(c1ccccc1)c1ccccc1	-8	-5	-6	0
Cc1cc(N/N=C/c2ccc(O)cc2O)nc(N2CCOCC2)n1	97*	24	3	0
SMILES	ALR inh	M18AAP inhibitor	SUMO Mot1 rescue	HIF activator
Cc1cc(Cl)c(OCCCN(C)C)c(Br)c1	nt	2	15	0
CC1(C2CC2)NC(=O)N(CC(=O)Nc2ccc(SC(F)F)cc2)C1=O (centres undefined)	-5	nt	-4	nt
CC(C)c1ccccc1NC(=S)NCCCn1ccnc1	87*	1	191	-1
CCOC(=O)C1CCCN(C(=O)c2ccc3nc(-c4ccc(OC)c(OC)c4)c(-c4ccc(OC)c(OC)c4)nc3c2)C1 (centres undefined)	1	0	17	-1
Cc1cc(=O)[nH]c(SCCc2ccccc2)n1	-3	-9	1	0
CC1(N(O)C=C2C=CC(=O)C=C2)CCCCC1=O (centres undefined)	99*	-4	-18	-1
CC(=O)c1cccc(NC(=O)c2cc(=O)[nH]c3ccccc23)c1	-9	-3	11	1
O=C(NCCN1CCCC1=O)C1CCC(=O)N(CCc2ccc(Cl)cc2)C1 (centres undefined)	-7	7	85	0
CCOC(=O)Cc1csc(NC(=O)CSC2=NCCS2)n1	99*	1	3	-2
Cc1cccc(NC(=O)CSCC(=O)OCc2ccccn2)c1	99*	nt	300	1
CC(NC(=O)c1cc(-c2ccncc2)nc2ccc(Cl)cc12)C1CCCO1 (centres undefined)	-7	1	341*	0
Clc1cccc(Cl)c1-c1nnc2cccc(Cl)n12	-3	5	3	0
